The values below come from the supplement of paper PMC8975748.

Counter-ions that a name gives are not always drawn.

This assay relates to Saccharomyces cerevisiae BY4741 SeMeCo community. The assay can be described thus: z-score of subpopulation abundance vs DMSO median, subpopulation auxotrophic for LM; higher = larger share of this subpopulation than in DMSO controls. Conditions: 10 µM; 24 h; SM minimal medium; subpopulation (auxotrophy): LM. How it is done:
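Fluorescent four-plasmid SeMeCo (self-establishing metabolically cooperating S. cerevisiae BY4741 community; plasmids pH-mRuby2, pL-mWasabi, pU-eCFP, pM-TagRFP657) was grown 24 h in minimal SM medium with each Selleck FDA-approved drug at 10 µM in 384-well plates. Cells were fixed and imaged by high-content confocal microscopy. For each auxotrophic subpopulation (and the prototroph), a z-score gives the deviation from the DMSO vehicle-control population median.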
Regarding `Cc1c(Cl)cccc1Nc1ccccc1C(=O)O` [Tolfenamic Acid], the “z-score of subpopulation abundance” value was -1.47.
To `CC[C@H](C)C(=O)O[C@H]1C[C@H](O)C=C2C=C[C@H](C)[C@H](CC[C@@H](O)C[C@@H](O)CC(=O)O)[C@H]21` [Pravastatin sodium] belongs 1.93; to `OCc1ccc(Cl)cc1Cl` [2,4-dichlorobenzyl alcohol], 0.21.
`CCOc1ccc2nc3cc(N)ccc3c(N)c2c1` [Ethacridine lactate monohydrate]: the “z-score of subpopulation abundance” value was found to be 4.18.
Consider `CC(C)(C)CC(C)(C)c1ccc(OCCOCC[N+](C)(C)Cc2ccccc2)cc1` [Benzethonium Chloride], for which the “z-score of subpopulation abundance” value is -0.72.
To `O=C(Nc1cccc(C2=NCCN2)c1)Nc1cccc(C2=NCCN2)c1` [Imidocarb dipropionate] belongs -0.28.
Regarding `CCCCCCCCCCCC(=O)O` [Lauric Acid], the “z-score of subpopulation abundance” value is -0.8.
With `O=C(C1CCCCC1)N1CC(=O)N2CCc3ccccc3C2C1` (stereo not given) [Praziquantel] the figure was 0.34; with `COc1cccc(CCc2ccccc2OCC(CN(C)C)OC(=O)CCC(=O)O)c1` (stereo not given) [Sarpogrelate hydrochloride], -0.29; with `CN[C@H]1CC[C@@H](c2ccc(Cl)c(Cl)c2)c2ccccc21` [Sertraline HCl], -0.97.
With `C[C@H]1O[C@@H](O[C@H]2[C@@H](O)C[C@H](O[C@H]3[C@@H](O)C[C@H](O[C@H]4CC[C@@]5(C)[C@H](CC[C@@H]6[C@@H]5C[C@@H](O)[C@]5(C)[C@@H](C7=CC(=O)OC7)CC[C@]65O)C4)O[C@@H]3C)O[C@@H]2C)C[C@H](O)[C@@H]1O` [Digoxin] the figure was -0.41; with `CCOc1cc(N)c(Cl)cc1C(=O)NCC1CN(Cc2ccc(F)cc2)CCO1` (stereo not given) [Mosapride], -0.41; with `CCn1cc(C(=O)O)c(=O)c2ccc(C)nc21` [Nalidixic acid], 0.23.
As to `CC(C)C(=O)Oc1ccc(CO)cc1[C@H](CCN(C(C)C)C(C)C)c1ccccc1` [Fesoterodine Fumarate], the “z-score of subpopulation abundance” value is -0.9.
Consider `Nc1nc(N)nc(-c2cc(Cl)ccc2Cl)n1` [Irsogladine], for which the “z-score of subpopulation abundance” value turned out to be 0.16.
With `CC[C@H](C)C(=O)O[C@H]1CCC=C2C=C[C@H](C)[C@H](CC[C@@H]3C[C@@H](O)CC(=O)O3)[C@H]21` [Mevastatin] the figure was -0.31.
To `OCCOCCN1CCN(C2=Nc3ccccc3Sc3ccccc32)CC1` [Quetiapine Fumarate] belongs 0.32; to `Nc1nc(O)c2ncn(CCC(CO)CO)c2n1` [Penciclovir], -0.19.
To `Cn1c([N+](=O)[O-])cnc1COC(N)=O` [Ronidazole] belongs -0.82; to `NC(=O)c1cnccn1` [Pyrazinamide], -0.13.
Turning to `CCOC(=O)C1=C(COCCN)NC(C)=C(C(=O)OC)[C@@H]1c1ccccc1Cl` [Levamlodipine], the “z-score of subpopulation abundance” value turned out to be 3.35.
For `Cc1ccc(-c2ncc(Cl)cc2-c2ccc(S(C)(=O)=O)cc2)cn1` [Etoricoxib], the “z-score of subpopulation abundance” value stood at 0.07.
To `CCOc1ccc(NC(C)=O)cc1` [Phenacetin] belongs -1.19.
To `CC(=O)OCC1=C(C(=O)O)N2C(=O)[C@@H](NC(=O)Cc3cccs3)[C@H]2SC1` [Cephalothin] belongs 0.02; to `COc1ccc(Cl)cc1C(=O)NCCc1ccc(S(=O)(=O)NC(=O)NC2CCCCC2)cc1` [Glyburide (Glibenclamide)], 1.74; to `COc1cc(NS(=O)(=O)c2ccc(N)cc2)ncn1` [Sulfamonomethoxine], -0.55.
To `Cc1ncc([N+](=O)[O-])n1CC(C)O` (stereo not given) [Secnidazole] belongs -0.67; to `Oc1c(I)cc(Cl)c2cccnc12` [Clioquinol], 5.23; to `CCN(CC)CCOCCOC(=O)C1(c2ccccc2)CCCC1` [Pentoxyverine Citrate], -0.24.
In the case of `C[C@@H]1CN(c2c(F)c(N)c3c(=O)c(C(=O)O)cn(C4CC4)c3c2F)C[C@H](C)N1` [Sparfloxacin], the “z-score of subpopulation abundance” value stood at 0.37.
Turning to `CCn1cc(C(=O)O)c(=O)c2cc(F)c(N3CCN(C)CC3)cc21` [Pefloxacin Mesylate Dihydrate], the “z-score of subpopulation abundance” value is -0.32.
Take `Cn1c(=O)c2c(ncn2CC2OCCO2)n(C)c1=O` [Doxofylline]: the “z-score of subpopulation abundance” value was determined as 0.49.
`CCOc1cc(NC(C)=O)ccc1C(=O)OC` [Ethopabate]: the “z-score of subpopulation abundance” value was found to be 0.15.
For the compound `C[n+]1ccccc1/C=N/O` [Pralidoxime chloride], the “z-score of subpopulation abundance” value amounted to 0.17.
With `CN1[C@@H](CC(=O)c2ccccc2)CCC[C@H]1C[C@H](O)c1ccccc1` [Lobeline hydrochloride] the figure was -0.29; with `CC1=C(C(=O)O)N2C(=O)[C@@H](NC(=O)[C@H](N)C3=CCC=CC3)[C@H]2SC1` [Cefradine], -0.58.
Turning to `CC1=Nc2ccc(Cl)cc2S(=O)(=O)N1` [Diazoxide], the “z-score of subpopulation abundance” value was -1.03.
To `CC(=O)Oc1ccc(C(=C2CCCCC2)c2ccc(OC(C)=O)cc2)cc1` [Cyclofenil] belongs -1.03.
As to `CC[C@@]1(O)C(=O)OCc2c1cc1n(c2=O)Cc2cc3cc(O)ccc3nc2-1` [Hydroxy Camptothecine], the “z-score of subpopulation abundance” value came to 3.19.
With `CC1=C(C(=O)OCCN(Cc2ccccc2)c2ccccc2)C(c2cccc([N+](=O)[O-])c2)C(P2(=O)OCC(C)(C)CO2)=C(C)N1` (stereo not given) [Efonidipine] the figure was 2.26.
